One test has as its target TNPO2. Kind of test: pooled miR-30 sensor sort-seq; sequence = guide strand. The following applies: shRNA.
Sequence TTGTCTTCGTCCTTGAGCTCAT gave a sensor-assay potency score (higher = more potent) of 0.165. Same read-out and setting: for TTGAAGAACTGCAGGAACTTGG the value was -0.371; for AATCTTATAAAACATGTCCCGA, -0.983. The same measure, in the same setting: for TTTTCCAGCAGTGTCTTGGGTG the value was -0.0437. Same read-out and setting: in the case of TTGACACCGATCATCATGCAGA it was -0.349; in that of AATGTTGTTGAGACACTCCTGT, 0.856. Regarding TTGTTCTTGAGGATGAGGCCAC, the sensor-assay potency score (higher = more potent) is -0.289. On the same count and under the same terms, for TGAGTCTTTGAGCAGCTGCAGG the value was -1.5; for TTTGAGTTTATCCTGCACGATG, -1.1.

The sequence TCATCTTCTGACTTGAGTCTGG had a sensor-assay potency score (higher = more potent) of 0.0435.

For the next test, the target named is TOMM40L. Described as above. The following applies: shRNA.
On to TTACTATCCACCAAGCCTCTAA, for which the sensor-assay potency score (higher = more potent) was -0.326. Same read-out and setting: for TACCAAATCCAGCACATCCAGG the value was -1.16. The sequence TTTGGAACCTCTGATAGTCTGT showed a sensor-assay potency score (higher = more potent) of 0.397.

TGTGGTAGTAACTTGCATGGGC registered a sensor-assay potency score (higher = more potent) of 1.17. Still for that read-out and setting: for TCTGATAGTCTGTCATACCAGA the value was -0.753; for TAGACGGTGCAGCTCATCGAAG, -1.14. Still for that read-out and setting: in the case of TTATACCATAGAACACATCCAC it was -0.126; in that of TACATCTTTGCATAGACGGTGC, 0.000587. Still for that read-out and setting: in the case of TAAGAGGTAAAGAAGCTCCTTC it was 0.51; in that of TATACCATAGAACACATCCACC, -1.17; in that of TTTCTCTAATGTTCAGACCTGG, -0.359.

For TAGTCTGTCATACCAGAGCATG, the sensor-assay potency score (higher = more potent) is -1.7.

A further test concerns the target TOP1MT. The description is as above. To be noted: shRNA.
With TTGTAGGTCCGGAACACCTTGG, the sensor-assay potency score (higher = more potent) was -0.571.

In turn, TCATTGAAGAAGTTCTTCCGGA came in with a sensor-assay potency score (higher = more potent) of 0.332.

TTTTTCTTGGTGACCATCTAAA: the sensor-assay potency score (higher = more potent) was -1.15. TTTGCCTGGATCTTCGTCTGGA came in with a sensor-assay potency score (higher = more potent) of 0.141. Still for that read-out and setting: for TGTAGGATAAGATCTTAGCTGC the value was 0.167. As for TTGTTCTCCTCCTTGTCCGTGG, the sensor-assay potency score (higher = more potent) was -0.327. The same measure, in the same setting: in the case of TTTTGCTGTAGATCTTCTCCAC it was 0.12; in that of TTCTGAACGCTCTCGGTCCAAG, -1.34. In turn, TATTCATGATCTAACATCCTCC gave a sensor-assay potency score (higher = more potent) of 0.13. The same measure, in the same setting: in the case of TTGTCCACAAAGTATCTGTGGA it was 0.0397; in that of TTCTTCTCCAGGACACTCCTGG, 0.134. As to TTGTTGTGTATTCATGATCTAA, the sensor-assay potency score (higher = more potent) is -0.885.

The target of the next test is TP53I13. Described as above. The following applies: shRNA.
In the case of TGACTTGAACAGACACAGCCCC, the sensor-assay potency score (higher = more potent) was -0.111. On the same count and under the same terms, for TAGAGGAAGGTGACATCCTCAG the value was -0.655.

For the sequence TTCAGCACAGCAGCCACTGTGT, the sensor-assay potency score (higher = more potent) is -0.771. TTGGCCTTCAAGCTCCCTGGGG: the sensor-assay potency score (higher = more potent) was -0.75.

In the case of TTGGTGACACCTGCGGAGGCAG, the sensor-assay potency score (higher = more potent) is -1.23.

These data come from the OligoGym collection.
Further: reference of the scale not given here.
